PubChem BioAssay AID624308 (National Center for Advancing Translational Sciences (NCATS), 2012)
Records with an inconclusive call do not appear. Calls of active or inactive are those of the source. Calls come from the whole dose curve; as a rule, active = well fitted inhibition curve with a large enough effect; inconclusive = small, poorly fitted or top-dose-only effect; inactive = flat fitted curve, though single readings scatter.

Target: Peptidyl-prolyl cis-trans isomerase NIMA-interacting 1 (Homo sapiens) (UniProt Q13526)
Experiment: qHTS Assay to Find Inhibitors of Pin1: Hit Validation
Conditions: Pin1 FP peptide displacement, HiFluor488 probe
Excerpt: The unique chemical properties of Pro allow for the adoption of two completely distinct amide bond conformations (cis and trans). Peptidyl-prolyl cis/trans isomerases (PPIases) are evolutionary conserved enzymes that catalyze cis/trans isomerization of peptidyl-prolyl peptide bonds. Distinct from all other PPIases such as cyclophilins and FK506-binding proteins (FKBPs), Pin1 binds a subset of phos.Ser/Thr-Pro-containing proteins using its protein-targeting WW domain and isomerizes only specific phos.Ser/Thr-Pro bonds, which cannot be effectively catalyzed by other known PPIases. […] The goal of this screen is to find small-molecule inhibitors of Pin1 using a fluorescence polarization competition assay. […]
Pin1 (0.6 uM) was dispensed into black, solid 1536-well plates at 2 uL/well in 10 mM HEPES (pH 7.5), 10 mM NaCl, 0.01% Tween20, 1 mM DTT, and 1% glycerol. […] The plates were measured on a ViewLux plate reader for fluorescence polarization signal using a 480/20 nM nm excitation filter and 540/25 nM nm S and P emission filters with a 20 second exposure. The %Activity was determined from the corrected fluorescence polarization values. […] Concentration-response curves were fitted to the signals arising from the resulting fluorescence polarization. […] Keywords: Peptidyl prolyl isomerase, Pin1, fluorescence polarization, MLSMR, MLPCN, NIH Roadmap, qHTS, NCGC

Chain of Peptidyl-prolyl cis-trans isomerase NIMA-interacting 1 (Homo sapiens) (Q13526 whole entry, looked up): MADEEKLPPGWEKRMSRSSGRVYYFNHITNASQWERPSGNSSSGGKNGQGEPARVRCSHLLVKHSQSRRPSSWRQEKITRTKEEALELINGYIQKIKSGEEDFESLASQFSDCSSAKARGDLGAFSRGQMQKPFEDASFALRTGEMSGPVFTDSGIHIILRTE

`Cc1cc2c(C(C)C)c(O)c(O)c(C=O)c2c(O)c1-c1c(C)cc2c(C(C)C)c(O)c(O)c(C=O)c2c1O` was tested, and the Potency was 1690 nM (active).
